# FLuc modulator – inhibits or activates purified firefly luciferase, miR-21 counter-screen. 360,000 tested, 6.9% active. Potency, µM (doses to about 57.5 µM), for the others: at the highest dose activity change, negative = inhibition, hits mostly inhibitors. purified FLuc, Km substrates, luminescence inhibition. AID 588342;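 further: plate controls were vehicle for no effect and reference inhibitor for full effect; nearly all actives have a fitted effect of over 55% in size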
# Target sequence (P08659 whole entry, looked up): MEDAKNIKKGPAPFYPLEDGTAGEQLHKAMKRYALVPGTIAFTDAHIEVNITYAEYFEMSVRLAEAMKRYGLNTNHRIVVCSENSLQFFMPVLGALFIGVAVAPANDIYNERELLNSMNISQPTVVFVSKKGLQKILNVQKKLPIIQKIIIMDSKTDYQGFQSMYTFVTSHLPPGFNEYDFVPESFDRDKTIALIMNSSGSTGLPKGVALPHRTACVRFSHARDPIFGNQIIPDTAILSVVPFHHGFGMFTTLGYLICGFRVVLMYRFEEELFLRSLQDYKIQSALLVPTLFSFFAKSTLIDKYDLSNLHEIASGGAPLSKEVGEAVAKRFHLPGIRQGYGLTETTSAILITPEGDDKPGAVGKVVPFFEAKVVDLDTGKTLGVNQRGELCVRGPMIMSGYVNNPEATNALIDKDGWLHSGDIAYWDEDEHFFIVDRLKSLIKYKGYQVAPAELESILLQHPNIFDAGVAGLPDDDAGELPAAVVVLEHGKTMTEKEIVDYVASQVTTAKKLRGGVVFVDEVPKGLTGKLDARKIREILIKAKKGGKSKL
#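 Purified P. pyralis luciferase, 10 nM final, with Km-level 10 uM D-luciferin and 10 uM ATP in 50 mM Tris acetate pH 7.5, 10 mM Mg acetate, 0.01% Tween-20, 0.05% BSA; 6-point qHTS titration about 60 µM downward; luminescence read.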
# NPC1 promoter act – activates the NPC1 promoter | Huh7 NPC1 promoter luciferase reporter, 24 h | Potency, µM (titrated, usually from 9.22 µM), inactives show at the highest dose activation, most hits filed as activators | 320,000 tested, 2.4% active | AID 485313; further: % of control where 0% means no effect; nearly all actives have a fitted effect of over 60% in size
#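 Quantitative HTS used a cell-based reporter: Huh7 cells stably bearing the NPC1 promoter upstream of luciferase were treated with compounds for 24 h, and promoter activation was read as luminescence.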
# SMN2 splice enh – enhancers of SMN2 splice variant expression | HEK293 SMN2-luciferase splicing reporter, luminescence, 30-36 h | Potency, µM (highest dose often 46.1 µM), without a hit: top-dose activity change, positive = activation, usual class: activators | 210,000 tested, 2.8% active | AID 1458; further: % of control where 0% means no effect; nearly all actives have a fitted effect of over 55% in size
#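 HEK293 cells carry an SMN2 […]–luciferase reporter in which exon 7 inclusion puts luciferase in frame. Cells were plated 10-12 h before compound addition, then incubated 30-36 h at 37C. ONE-Glo luminescence was read; sodium butyrate at 4.5 mM final served as control.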
# Rab9 prom act – activators of Rab9 promoter. Huh7 Rab9 promoter-luciferase reporter, luminescence, 24 h. Potency, µM (titrated, usually from 9.22 µM), for inactives: top-dose activation, negative = inhibition, hits mostly activators. 320,000 tested, 2.8% active. AID 485297; further: % of control where 0% means no effect; nearly all actives have a fitted effect of over 60% in size
#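 Cell-based reporter: Huh7 stable for Rab9 promoter-driven luciferase, plated in reduced-serum medium with 10% FBS at 1500 cells/well, compound-treated 24 h at 37 °C, luminescence read after 10 min reagent.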
# ELG1 genotox – genotoxicity induction in ELG1-luciferase HEK293T cells. HEK293T ELG1-luciferase reporter, luminescence, 16 h. Potency, µM (series often up to 46 µM), for the others: at the top dose activity change, positive = activation, usual class: activators. 330,000 tested, 1.3% active. AID 504466; further: % of control where 0% means no effect; nearly all actives have a fitted effect of over 60% in size
#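 ELG1-luciferase HEK293T cells, 2,000/well; compound pinned in; 16 hr, 37 °C, 5% CO2; ONE-Glo, 30 min RT; luminescence on CCD imager.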
# ELG1 DNA repair – ELG1-dependent DNA repair inhibition; Potency, µM (series often up to 46.1 µM), inactives show top-dose activity change, negative = inhibition, actives largely listed as inhibitors; HEK293T ELG1-luciferase reporter, luminescence, 16 h; DNA damage induced by 5-fluorouridine; 330,000 tested, 2.3% active; AID 504467; further: on the % scale 0 is the no-effect control and ±100 the full control effect; nearly all actives have a fitted effect of over 55% in size
#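 Quantitative HTS, concentration-response format. 2,000 cells/well co-treated with 5-fluorouridine and compound, 16 hr in 5% CO2 at 37 °C; ONE-Glo luminescence read after 30 min.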
# Active calls of the source: *; ? = inconclusive; · = no result shown; [ ] = remark or other dose. The list is not random: actives were taken first. Their share in the collection is about 9.4%. The call rests on the fitted dose curve; in most records, active means well fitted curve in the direction sought with a large enough effect; inconclusive means small, poorly fitted or top-dose-only effect, or another doubt; inactive means no such curve, though single readings can be large; an effect the other way counts as inactive or inconclusive. Potency means the concentration at half of the fitted maximal effect.
SMILES,FLuc modulator,NPC1 promoter act,SMN2 splice enh,Rab9 prom act,ELG1 genotox,ELG1 DNA repair
Cc1ccc(C)c(NC(=O)C2CCN(S(=O)(=O)c3c(C)noc3/C=C/c3cccs3)CC2)c1,-9%,·,3%,·,·,·
CCOc1ccc(NC(=O)Cn2c(CCC(=O)O)ccc2-c2ccc(Cl)cc2)cc1,?,·,-1%,·,·,·
N#C/C(=N\Nc1ccc(Cl)cc1)C(N)=S,19µM*,-11%,·,-14%,-16%,9.2µM*
O=C(N/N=C/c1ccccc1C(=O)O)c1cc(-c2ccc3c4c(cccc24)CC3)n[nH]1,15µM*,-6%,5%,-8%,-1%,?
Cc1nc(-c2ccc(Br)cc2)ccc1C(=O)O,-11%,1%,-8%,-6%,-1%,0%
COc1ccc(N2CC(NC(=O)CCCc3ccccc3)CC2=O)cc1 (configuration not stated),3%,·,·,·,·,·
Cc1ccc(NC(=O)c2noc3c2CCCCC3)cc1C,1.1µM*,0.4µM*,7.9µM*,0.63µM*,?,?
C/C(=N\NC(=O)Cc1c(Cl)cccc1Cl)c1cccnc1,-1%,-10%,·,7%,3%,2%
COc1cccc(/C=N/NC(=O)c2nc(-c3ccccc3)cc(-c3ccccc3)n2)c1,2.4µM*,-2%,-18%,3%,-9%,7.3µM*
COc1ccc(C(=O)CN2C(=O)COc3ccccc32)cc1,2%,-6%,·,-2%,6%,0%
Cc1cccc(-c2noc(C3CCCCC3)n2)c1,3µM*,·,24%,·,·,·
CCCn1c(C)cc(C(=O)CSc2nnc3n(CCC)c(=O)c4ccccc4n23)c1C,-2%,-1%,17%,-4%,2%,7%
N/C(=N\OC(=O)c1ccccc1Cl)c1ccc(Cl)cc1,1.3µM*,20%,16µM*,?,2.6µM*,?
CCCCOc1ccc2ccccc2c1C=O,21µM*,20%,-1%,20%,12%,?
O=C(NCC(c1ccc(Cl)cc1)N1CCCCC1)c1ccccc1F (configuration not stated),6%,·,·,·,·,·
CCCCCCOC(=O)C1(O)CC2OC1(C)n1c3ccccc3c3c4c(c5c6ccccc6n2c5c31)C(=O)NC4 (configuration not stated),·,·,-50%,·,·,·
CCN(CC(=O)Nc1ccc2c(c1)OCCO2)C(=O)/C=C/c1ccc(F)cc1,17µM*,0%,23%,27%,?,?
CCCCNc1nc2c(c(=O)n(C)c(=O)n2C)n1CCC,0%,-3%,·,-7%,-6%,-5%
COc1ccc(OCC(=O)Nc2cccc(OC)c2)cc1,-15%[2.3 µM],2%,·,-4%,?,?
CCN(CC)Cc1c(-c2ccccc2)[nH]c2ccc(C)cc2c1=O,-12%,22%,-7%,1%,5%,0%
COc1ccc(-n2nc(C(=O)NCCc3ccc(OC)c(OC)c3)c3c4ccccc4n(C)c3c2=O)cc1,-1%,·,3%,·,·,·
COc1ccccc1C1NC(=O)c2n[nH]c(-c3cccs3)c21 (configuration not stated),-13%,·,-4%,·,·,·
O=C(CCSc1ccc(Cl)cc1)N1CCN(c2ccc(O)cc2)CC1,?,?,·,?,?,8.2µM*
CCn1c(SCC(=O)N2CCN(c3ccccc3)CC2)nnc1-c1ccoc1C,0%,-3%,-45%,13%,-11%,16µM*
COc1ccc(-c2noc(CCC(=O)NCc3ccc(OC)cc3OC)n2)cc1,-13%,·,-3%,·,·,·
SMILES,FLuc modulator,NPC1 promoter act,SMN2 splice enh,Rab9 prom act,ELG1 genotox,ELG1 DNA repair
COc1ccc(-c2cc(C)no2)cc1S(=O)(=O)NC1CCC(C)CC1 (configuration not stated),6%,·,·,·,·,·
Cc1csc(N/N=C/c2ccc([N+](=O)[O-])cc2)n1,?,?,·,2.8µM*,10%,?
CCc1cn(C2CC(O)C(CO)O2)c(=O)[nH]c1=O (configuration not stated),-31%,0%,·,-3%,1%,?
CC1CCn2c(nc3cc(C(=O)NCCc4ccccc4)ccc32)C1 (configuration not stated),9.5µM*,·,·,·,·,·
Cc1ccc2c(c1)c1c(c(=O)n(-c3ccccc3C)c(=O)n1Cc1cccc(F)c1)n2C,-7%,·,·,·,·,·
CC(C)CSc1nnc2c(n1)[nH]c1ccccc12,0.67µM*,3.5µM*,2.2µM*,0.71µM*,0.65µM*,?
CN(C)c1ccc(/C=N/NC(=O)CNC(=O)/C=C/c2ccccc2)cc1,2.4µM*,?,·,?,?,?
COC(=O)C1=C(O)/C(=C/c2cccc(OC)c2O)N=C1C,15µM*,-4%,·,?,13%,21%
Cc1cc(NC(=O)COc2coc(CN3CCN(c4ccccc4F)CC3)cc2=O)no1,2%,-6%,·,2%,-1%,-1%
C=CCC(=O)N1CCCC(CNC(=O)c2ccc(-c3ccccc3)cc2)C1 (configuration not stated),24µM*,-2%,·,-3%,0%,1%
CN(C)N=Nc1ccc(S(N)(=O)=O)cc1,-2%,-1%,·,-9%,3%,14%
CCC(Sc1nc2cc(OC)c(OC)cc2c(=O)n1Cc1ccc(Cl)cc1)C(=O)NCCOC (configuration not stated),1%,·,·,·,·,·
CCCCSc1nnc2c(n1)[nH]c1ccccc12,?,?,3.5µM*,1.3µM*,?,?
Cc1nn(CC(=O)N2CCN(c3ccccc3)CC2)c(=O)c2cc3sccc3n12,-1%,·,1%,·,·,·
O=C(Nc1ccc(F)cc1F)Nc1sccc1-c1nc2ccccc2s1,-19%,-6%,·,-12%,-6%,-25%
Cc1[nH]c2ccccc2c1C(=O)COC(=O)c1c(-c2c(F)cccc2Cl)noc1C,-2%,-3%,3%,-3%,-4%,?
O=C(NCc1ccco1)c1ccc(Cn2c(SCc3ccc(F)cc3)nc3cccnc32)cc1,6µM*,·,·,·,·,·
CC1CCc2nc(NC(=O)c3ccco3)sc2C1 (configuration not stated),0.3µM*,0.45µM*,-25%,0.28µM*,?,?
O=C(NN=C1CCC(=NNC(=O)c2ccccn2)CC1)c1ccccn1,?,0%,·,9%,?,?
COc1ccc(C(C)C)cc1S(=O)(=O)NCCc1c(C)[nH]c2ccc(C)cc12,2%,·,-61%,·,·,·
Cc1ccc(-c2noc(CCCc3ccccc3)n2)cc1,24µM*,29%,5%,10%,14%,?
COc1ccc(-c2nc(SCC(=O)Nc3ccc4c(c3)OCCO4)c(-c3ccc(C)cc3)[nH]2)cc1OC,?,·,-5%,·,·,·
COc1ccc(CNc2ccc(C)c(C)c2)cc1,15µM*,?,25%,?,?,?

# Screens as filed in PubChem.
